Assay outcomes: PubChem BioAssay, National Center for Advancing Translational Sciences (NCATS)
LmPK inh – qHTS Assay for Inhibitors of Leishmania Mexicana Pyruvate Kinase (LmPK); Q27686; purified LmPK, Kinase-Glo ATP luminescence, 1 h; Potency, µM (doses to about 57.5 µM), for inactives: at the top dose activity change, negative = inhibition, actives largely listed as inhibitors; 0.37% of 290,000 active; further: potency means the concentration at half of the fitted maximal effect; on the % scale 0 is the no-effect control and ±100 the full control effect
Target sequence (Q27686 whole entry, looked up): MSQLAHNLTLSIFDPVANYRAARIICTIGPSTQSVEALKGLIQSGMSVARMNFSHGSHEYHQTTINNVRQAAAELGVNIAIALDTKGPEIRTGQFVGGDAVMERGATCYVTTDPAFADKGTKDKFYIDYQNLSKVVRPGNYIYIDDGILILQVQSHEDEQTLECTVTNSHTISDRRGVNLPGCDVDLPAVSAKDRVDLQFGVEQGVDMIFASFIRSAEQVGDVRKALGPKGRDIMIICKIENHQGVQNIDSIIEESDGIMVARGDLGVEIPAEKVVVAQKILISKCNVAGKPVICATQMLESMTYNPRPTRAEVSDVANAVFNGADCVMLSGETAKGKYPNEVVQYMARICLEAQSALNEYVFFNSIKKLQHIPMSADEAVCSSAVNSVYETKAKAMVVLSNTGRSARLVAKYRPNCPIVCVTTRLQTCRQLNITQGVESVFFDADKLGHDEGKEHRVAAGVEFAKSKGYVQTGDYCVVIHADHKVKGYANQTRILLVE
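qHTS format; LmPK 0.1 nM; substrates PEP 0.5 mM and ADP 0.1 mM. One-hour room-temperature incubation, then coupled luciferase luminescence; 0.5 nM enzyme wells mark activation.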
Cycloheximide cs – Cycloheximide Counterscreen for Small Molecule Inhibitors of Shiga Toxin | cell reporter, cycloheximide protein synthesis inhibition counterscreen | max response, % | 12% of 300,000 active | AID 2314, 2010; in the data active means max response mostly above about 13%, no sharp cut-off; inactive means mostly below about 14%; further: read at 38.3 µM for the half of the compounds with a filed dose; 0% is about no effect
Shiga inhibitor – A qHTS for Small Molecule Inhibitors of Shiga Toxin | Vero cells, Shiga toxin protein synthesis inhibition reporter | inhibition, % at 38.7 µM | 9.2% of 290,000 active | AID 2315, 2010; in the data active means inhibition mostly above about 28%, no sharp cut-off; inactive means mostly below about 43%; further: 0% is about no effect
Pf growth 96h – Primary qHTS for delayed death inhibitors of the malarial parasite plastid, 96 hour incubation | P. falciparum luciferase reporter growth, 96 h | Potency, µM (titrated, usually from 28.7 µM), inactives show at the highest dose activity change, negative = inhibition, hits mostly inhibitors | 6.9% of 320,000 active | AID 504834, 2011; further: potency means the concentration at half of the fitted maximal effect; on the % scale 0 is the no-effect control and ±100 the full control effect
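Delayed-death screen, second-generation endpoint: infected erythrocytes, 2% hematocrit, 0.05% parasitemia final; 96 hours at 37 C, 5% CO2; luciferase detection reagent; luminescence decrease equals reduced growth.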
Pf growth 48h – Primary qHTS for delayed death inhibitors of the malarial parasite plastid, 48 hour incubation; 5.9% of 310,000 active; Potency, µM (titrated, usually from 28.7 µM), for inactives: at the highest dose activity change, negative = inhibition, most hits filed as inhibitors; P. falciparum luciferase growth in erythrocytes, 48 h; further: potency means the concentration at half of the fitted maximal effect; on the % scale 0 is the no-effect control and ±100 the full control effect
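Parasite viability was followed by luminescence of a genomically integrated firefly luciferase. Cultures held 0.1% parasitemia at 2% hematocrit (final), incubated under 5% CO2 at 37 C.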
Starred values were filed as active, the others as inactive; ? = inconclusive; nt = no result given; [ ] = remark or other dose. Compounds with a hit are over-represented: about 22% of the library has one in this group of screens. Unless noted, the call rests on the fitted dose curve; in most records, active means well fitted inhibition curve with a large enough effect; inconclusive means small, poorly fitted or top-dose-only effect, or another doubt; inactive means no such curve, though single readings can be large or run the other way.

SMILES	LmPK inh	Cycloheximide cs	Shiga inhibitor	Pf growth 96h	Pf growth 48h
COc1ccc(C(=O)NNC(=O)CCCCC(=O)NNC(=O)c2ccc(OC)cc2)cc1	2%	1	2	?	38%
CC(=O)Nc1ccc(S(=O)(=O)N(Cc2ccccc2)C(C)C)cc1	2%	-2	-10	?	-9%
O=C(Nc1nnc(SCCN2CCOCC2)s1)C1CC(=O)N(c2ccccc2)C1 (configuration not stated)	-6%	1	-2	?	-23%
COC(=O)c1c(NC(=O)c2ccc(C)o2)sc2c1CCCCC2	-1%	50*	73*	49%	85%
Cc1cccc(-n2cc(CN3CCN(Cc4nccn4C)CC3)c(-c3cccc(F)c3)n2)c1	1%	29*	53*	-11%	3.3µM*
CC(Sc1nnc(-c2cccnc2)n1N)C(=O)Nc1ccc2c(c1)OCCO2 (configuration not stated)	nt	nt	nt	77%	6%
COC(=O)/C(=N/Nc1ccccc1C)N1CCCc2ccccc21	2%	3	-9	?	0%
Cc1ccc(CSCCNC(=O)/C=C/c2ccccc2Cl)cc1	2%	32*	6	-5%	?
N/C(=N\c1nc(CSc2ccc(Cl)cc2)cc(=O)[nH]1)Nc1ccccc1C(F)(F)F	0%	-2	-4	?	13µM*
CC1CCCC(NC(=O)COC(=O)c2cccs2)C1C (configuration not stated)	nt	nt	nt	-7%	-15%
CCCCCCCC[n+]1c(C)n(-c2ccccc2)c2ccc(NC(C)=O)cc21	0%	1	-6	0%	?
CC1(C)CC(NC(=O)COc2ccc([N+](=O)[O-])cc2)CC(C)(C)N1	-2%	-3	-6	33%	2%
O=C(c1ccccc1)c1cccc(NC(=O)c2ccc(Br)o2)c1	-4%	39*	95	nt	?
CC1(C)CC2(CC(c3ccccc3)Oc3cc(O)ccc32)NC(=S)N1 (configuration not stated)	3%	-4	-9	0%	-22%
CN1CCN(C(=O)C2=C[C@@H](c3ccc4c(c3)OCO4)C[C@@H](OCc3ccc(CO)cc3)O2)CC1	0%	-1	-4	-16%	-12%
Cc1ccc(CNc2nc(Cl)c(C#N)s2)cc1	-4%	28*	62*	208%	91%
Cc1cc(-c2csc(NC(=O)c3ccc(=O)[nH]c3)n2)c(C)n1Cc1ccccc1	1%	3	-11	37%	-4%
CS(=O)(=O)c1ccc2nc(NC(=O)CN3CCOCC3)sc2c1	4%	-1	nt	-9%	6%
Cc1cccc(C(=O)N2N=C(c3ccc(NS(C)(=O)=O)cc3)CC2c2cccs2)c1 (configuration not stated)	7%	-3	-5	?	8.3µM*
COc1ccc(C(C)=O)cc1CSc1nc2ccccc2c(=O)n1-c1ccccc1C	1%	-4	-3	2.3µM*	12µM*
Nc1ccc(Oc2ccc3c(c2)C(=O)N(CC2CCCO2)C3=O)cc1 (configuration not stated)	10%	42*	50*	68%	?
COc1cc(C(=O)NC(=S)NNC(=O)c2cnccn2)cc(OC)c1OC	-4%	-4	2	?	12µM*
CCOc1ccc(N2C(=O)CC(Sc3n[nH]c(-c4ccccc4)n3)C2=O)cc1 (configuration not stated)	17%	-3	7	29%	10%
COc1cc(NS(=O)(=O)c2ccc(NS(=O)(=O)c3ccc(C)cc3)cc2)nc(OC)n1	-1%	-2	-6	1.9µM*	9%
CCOC(=O)N1CCN(Cc2nc(CC3CC3)no2)CC1	-1%	27*	34*	-9%	47%
SMILES	LmPK inh	Cycloheximide cs	Shiga inhibitor	Pf growth 96h	Pf growth 48h
CCOc1ccccc1CNC(=O)C1Cc2cc(S(=O)(=O)N3CCCCC3)ccc2N1C(C)=O (configuration not stated)	-5%	-3	-5	?	-20%
C=CCN1C(=NC(=O)CC)SC2CS(=O)(=O)CC21 (configuration not stated)	-4%	-3	-3	29%	2%
O=C(CNC(=O)c1ccc(Br)cc1)c1ccc(Br)cc1	0%	1	27	?	26%
O=C(O)c1ccc(N/N=C/c2ccc(-c3ccccc3Cl)o2)cc1	6%	50*	100*	-18%	425%
O=C(CCc1ccccc1)NC(=S)Nc1cc(C(F)(F)F)ccc1N1CCOCC1	-1%	-2	35	8.3µM*	?
COc1ccc(CCNC2=NCCS2)cc1	2%	2	-1	?	10%
O=C(CSc1nc(-c2ccco2)cc(C(F)(F)F)n1)NCCCN1CCOCC1	0%	-3	-4	316%	15%
CCOC(=O)c1ccc(NC(=O)c2cc(C)nc3ccccc23)cc1	2%	0	nt	?	17%
N/C(=N\OC(=O)c1ccccc1)c1ccncc1	-24%	46*	87*	?	75%
COc1ccc(CCN2CC(C(=O)N(C)Cc3cccnc3)CC2=O)cc1OC (configuration not stated)	nt	nt	nt	-29%	-27%
O=C(NCCCc1ccc(F)cc1)C1CCC(=O)N(CCN2CCOCC2)C1 (configuration not stated)	-1%	-2	-4	?	21%
Cc1ccc(CNc2ccc3c(c2)ncn3C)cc1	-2%	46*	81*	-7%	78%
CCOC(=O)/C(C#N)=C/c1ccc(SC)cc1	-1%	27	34	?	18%
CC(C)c1cc(C(=O)N/N=C/c2ccoc2)cs1	-4%	42*	74*	-12%	3%
Nc1nnc(SCc2ccc([N+](=O)[O-])cc2)s1	-4%	8.0*	22	12%	12%
Nc1nonc1OCCc1ccccc1	-2%	12*	36	51%	48%
C=CCn1c(C)cc(C(=O)Cn2nc(C(=O)O)c3ccccc3c2=O)c1C	2%	32*	56*	116%	141%
Cc1ccc(NC(=O)C2CCCN2S(=O)(=O)c2ccc(-c3ccc(=O)[nH]n3)s2)c(C)c1 (configuration not stated)	0%	15	-9	?	?
CCCn1c(=O)[nH]c(=O)c2c1nc(-c1cc([N+](=O)[O-])ccc1Cl)n2CCOC	-7%	0	-16	?	?
O=C(CSc1nn(-c2ccc(Cl)cc2)c(=S)s1)N1CCN(C(=O)c2ccco2)CC1	4%	8	9	-14%	4.7µM*
CC(C)N=C(NC#N)SCc1ccccc1	3%	3	3	4%	12%
COc1ccc(CCNC(=O)CSc2nnc(CNC(=O)c3cc(OC)c(OC)c(OC)c3)o2)cc1OC	-10%	-6	-4	0%	12%
N#Cc1nc(Cc2ccccc2)oc1N1CCCC1	-1%	26*	35*	-15%[5.75 µM]	-7%
O=C(/C=C/c1cccs1)N1CCN(Cc2ccc3c(c2)OCO3)CC1	-4%	-1	13	128%	-12%
Cc1[nH]c2ccccc2c1/C=N/Nc1ccccc1[N+](=O)[O-]	?	37*	86*	-36%[5.75 µM]	?
